The list is not random: actives were taken first. Their share in the collection is about 5.3%.
SUMO Mot1 rescue = yeast Mot1-301 growth rescue at high temperature, primary screen, SUMOylation pathway inhibitor project, S. cerevisiae, ATP luminescence, 38.5C; S. cerevisiae Mot1-301 growth rescue; percent above DMSO median, 100 means doubled; 320,000 tested, 1% active; growth rescue, % at 18.8 µM; AID 2716, 2010;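 active = every valid replicate shows activation above 250% relative to neutral control wells; inactive = the rest, any valid replicate at or below 250%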;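 note: OY570 slx delta 5 strain wells were the positive control but not used for scaling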
HIF activator = HIF pathway transcriptional activators, primary screen, cell-based, U2OS HRE-luciferase, luminescence; U2OS HRE-luciferase reporter; normalized: DMSO 0%, desferrioxamine 100%; activation, % at 7.5 µM (by protocol); 300,000 tested, 0.32% active;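 active = mean activation of at least 10% of the iron chelator positive control signal, with at least half of replicates also reaching 10%; inconclusive = mean and replicate majority disagree about reaching 10%; inactive = mean and most replicates under 10%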
ALR inh = inhibitors of human ALR sulfhydryl oxidase, primary screen, biochemical, H2O2 detection, HRP-luminol luminescence, single point | FAD-linked sulfhydryl oxidase ALR (Homo sapiens), P55789 | purified ALR, DTT oxidation | inhibition, % (test concentration not listed) | 290,000 tested, 3.8% active;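 active = mean replicate inhibition above about 79%, with every replicate also reaching it, limit read from the data; inconclusive = only one of the two criteria met; inactive = mean below limit and not every replicate reaching it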
Target sequence (P55789 whole entry, looked up): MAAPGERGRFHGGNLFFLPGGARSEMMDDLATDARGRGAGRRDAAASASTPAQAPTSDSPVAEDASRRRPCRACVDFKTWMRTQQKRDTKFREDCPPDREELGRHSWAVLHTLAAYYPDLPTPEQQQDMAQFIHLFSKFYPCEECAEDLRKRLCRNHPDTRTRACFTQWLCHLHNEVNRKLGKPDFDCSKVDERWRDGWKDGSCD
PfM18AAP inh = PfM18AAP inhibitors, malaria aminopeptidase, primary screen, biochemical, QFRET, recombinant enzyme; AID 1822, 2009; inhibition, % at 7.35 µM; 290,000 tested, 1.2% active; H-Glu-NHMec fluorogenic cleavage; M18 aspartyl aminopeptidase (Plasmodium falciparum 3D7);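 active = inhibition above the campaign mean inhibition over all tested compounds plus 3 SD, cut at about 28% in these data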;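 note: 0% = plate median of test compound wells and 100% = 2 mM ZnCl2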
* marks the source's active call; other numbers are inactive results; ? = inconclusive; . = no result given.

SMILES	SUMO Mot1 rescue	HIF activator	ALR inh	PfM18AAP inh
CCCS(=O)(=O)N1CCCC(C(=O)N2CCC3(CC2)OCCO3)C1 (stereo not given)	-14	-1	0	0
C[C@@H]1CN(C2CCC(C#N)(c3ccc(F)cc3)CC2)CC[C@]1(C(=O)O)c1ccccc1 (stereo not given in full)	46	.	9	.
O=C(c1ccc2c(c1)ncn2-c1ccc(F)cc1F)N1CCC2(CC1)OCCO2	-5	1	-4	-1
COC1=C(C)C(=O)O[C@]12C(=O)C(C)=C1CCCCN3[C@H]([C@@H]4C[C@H](C)C(=O)O4)CC[C@]132	-12	.	2	.
CN(C)c1ccc(P(=S)(N(C)C)N(C)C)cc1	32	-1	99*	1
Clc1ccc(CCNCc2ccncc2)c(Cl)c1	9	0	17	21
Cc1ccc2c(c1Cl)NC(C(=O)O)C1CC(Sc3ccccc3[N+](=O)[O-])C(Cl)C21 (stereo not given)	-11	0	?	11
CCN(CC)C(=O)c1ccc2c(c1)C1C(Cl)C(Sc3ccccc3[N+](=O)[O-])CC1C(C(=O)O)N2 (stereo not given)	-17	0	97*	24
O=C(NC1(C(F)(F)F)Oc2ccc(Cl)cc2O1)N1CCC2(CC1)OCCO2 (stereo not given)	-5	1	99*	98*
CC(Cc1ccccc1Sc1ccccc1O)N(C)C (stereo not given)	-17	0	98*	-3
Cn1cnc([N+](=O)[O-])c1Sc1ccc([N+](=O)[O-])cc1	4	0	97*	-2
CCN1CCN(c2ccc(N)cc2C)CC1	6	1	99*	-5
CCN1CCN(c2ccc(NC(C)=O)cc2Cl)CC1	7	0	-2	-5
CC(C)Nc1ccc(Nc2ccccc2)cc1	-3	2	99*	.
Cc1cc2c(C(C)C)c(O)c(O)c(C=O)c2c(O)c1-c1c(C)cc2c(C(C)C)c(O)c(O)c(C=O)c2c1O	.	.	.	32*
NC(=S)N/N=C/c1coc2ccccc2c1=O	.	0	-1	29*
CN1CCN(c2ccc3nccnc3c2)CC1	43	2	-7	4
COC(=O)C(=O)N1CC2(C)CNCC(C)(C1)C2=O	-33	-1	1	-4
COc1ccccc1NC(=O)c1cn(CCC#N)nc1-c1ccc(F)cc1	-3	-1	33	1
N[C@@H](Cc1ccc(N(CCCl)CCCl)cc1)C(=O)O	-9	.	-4	.
O=C1NC(=O)C(CCc2ccncc2)(CCc2ccccn2)C(=O)N1c1ccc(Br)cc1 (stereo not given)	-9	0	-9	4
O=C(c1ccc2c(c1)N(Cc1ccc(F)cc1)CCS2)N1CCC2(CC1)OCCO2	-22	1	82*	7
Cc1cccc(NC(=O)N2C[C@H]3C[C@@H](C2)c2cccc(=O)n2C3)c1	-17	0	-5	5
Cc1ccc(CN2CCSc3ccc(C(=O)N4CCC5(CC4)OCCO5)cc32)cc1	-6	0	80*	2
CC1CN=C(Nc2ccccc2)S1 (stereo not given)	-18	0	-2	-12
SMILES	SUMO Mot1 rescue	HIF activator	ALR inh	PfM18AAP inh
CC1CN(C)C(C)(C)CC1(O)c1ccccc1 (stereo not given)	0	0	-4	-1
Cc1cccn2c(NCC3CCCO3)c(C(C)C)nc12 (stereo not given)	-1	0	78*	6
CN1CCN(c2ccc(N)c(N3CCN(C)CC3)c2)CC1	14	0	.	30*
CC1CCN(CC(=O)c2cccc(C(F)(F)F)c2)CC1	3	-20	56	1
CN1CCN(c2ccc(C=O)cc2)CC1	4	0	4	14
Cc1ccc(C)c(NC(=O)CSc2nnc([C@@H](N)Cc3c[nH]c4ccccc34)o2)c1	-30	0	3	.
N#C/C(N)=C(/N)C#N	-26	.	98*	.
CN1CCN(c2ccc(N)cc2)CC1	-12	0	99*	-5
COC(=O)C[C@]1(C(=O)OC)CN(C#N)N(c2ccc(Cl)cc2)C12c1ccccc1-c1ccccc12	412*	-3	1	4
CCn1c(=O)n(CC)c2cc([N+](=O)[O-])c(N3CCNCC3)cc21	12	-1	.	3
COc1ccccc1OCC(=O)N1CCCC(N2CCN(c3ccc(F)cc3)CC2)C1 (stereo not given)	0	0	95*	-2
C=CCn1c(O)c(C(CC)=NCCN2CCN(C(=S)NC)CC2)c(=O)[nH]c1=O	35	0	.	-10
N/C(=N\N=C/c1ccc(-c2ccc(O)c(C(=O)O)c2)o1)N[N+](=O)[O-]	-9	-1	38	31*
Cc1cccc(CNCCc2c[nH]c3ccccc23)c1	286*	-6	12	-1
CCOc1cc(-c2nc3c(C)cccn3c2NCC2CCCO2)ccc1O (stereo not given)	-3	0	97*	23
CCc1ccc(C(=O)C23CN4CN(CN(C4)C2)C3)cc1	351*	0	-3	0
C[n+]1c(-c2ccccc2)c2cc(N)ccc2c2ccc(N)cc21	116	1	99*	34*
FC(F)(F)c1ccc2c(c1)N(CCCN1CCN(CCCl)CC1)c1ccccc1S2	3	-1	99*	-6
Cc1cc(NCCN)nc2ccccc12	-14	-1	5	-6
Clc1ccc2c(c1)C(c1ccccc1Cl)=NCc1nnc(N3CCN(CCOc4ccccc4)CC3)n1-2	346*	0	-19	-6
FC(F)(F)c1ccc2c(c1)NP(=S)(N1CCOCC1)c1nccn1-2 (stereo not given)	3	69*	-14	0
CCCCCCN1CCN(c2ccc(Cl)cc2)CC1	183	0	47	-10
COc1ccc(CCNCc2ccccc2F)cc1	-26	1	-20	-2
Nc1ccc2ccc3cccc[n+]3c2c1	-26	1	-19	5
Cc1cccc(N=Cc2c(O)n(-c3ccccc3C)c(=O)[nH]c2=O)c1	280*	-1	-3	3
SMILES	SUMO Mot1 rescue	HIF activator	ALR inh	PfM18AAP inh
O=C(O)CCCc1ccc(N(CCCl)CCCl)cc1	-3	0	99*	13
CCN1CCN(c2ccc(N)cc2)CC1	112	-3	94*	5
c1ccc2sc(C3CCNCC3)nc2c1	8	0	-7	2
Cn1cc2c([N+](=O)[O-])cc([N+](=O)[O-])cc2n1	.	.	.	-3
COc1ccc(C(=O)OC2C[C@H]3CC[C@H](C2)N3C)cc1OC (stereo not given in full)	327*	.	0	.
CC1CN=C(Nc2ccc(N(C)C)cc2)S1 (stereo not given)	-9	0	89*	2
CCNC(=S)N(C)CCc1cc2c(c(OC)c1C=C1C(=O)N(C)C(=O)N(C)C1=O)OCO2	-21	-1	19	-5
O=C(NCC(c1cccnc1)N1CCN(c2ccccc2F)CC1)Oc1ccccc1 (stereo not given)	63	0	-4	3
